The source of these data is PubChem BioAssay AID651871 (Sanford-Burnham Center for Chemical Genomics, 2012).

Values joined by “and” are separate entries in the source; they are usually repeats but may differ in a detail not shown here. Equal values may be shown once.

This assay relates to H9c2. Kind of assay: protection of cardiomyocytes from stress damage, SAR follow-up, cell-based, panel, H9c2 and HL-1, ATP luminescence, set 2 (AID 651871).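 Note: cells exposed to stressor for 2 h before ATP readout; reference of the scale not given here.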 The note with it: H9c2/HL-1 cardiomyocytes, 2-deoxyglucose stress, with 2-deoxyglucose; run 3, at 79 µM (top of the series).
As to `COc1ccc2nc(-c3cc(OC)c(OC)c(OC)c3)cc(C(=O)NCC(=O)Nc3ccc(C(C)=O)cc3)c2c1`, the activity (protection/inhibition) is 75.4%.
The figure for `COc1ccc2c(c1OC)C(=O)N1c3ccccc3C(=O)N(Cc3cccc(Cl)c3Cl)C21` (stereo not drawn) is 71.2% and 81.8% and -10.3%; for `CCOC(=O)c1cccc(NC(=O)CNC(=O)c2cc(-c3cc(OC)c(OC)c(OC)c3)nc3ccccc23)c1` it is 92.4%.
